Laboratory results as given in PubChem BioAssay AID624450 (Southern Research Specialized Biocontainment Screening …, 2012).
The source made the active and inactive calls. No rule for the calls is given here.

Experiment: Vero 76 cell cytotoxicity, cytotoxicity control for VEEV inhibitor project, set 7 (AID 624450)

SMILES	outcome
O=c1c2cc([N+](=O)[O-])ccc2nc(CN2CCNCC2)n1-c1ccsc1	inactive
CCN1CCN(Cc2nc3ccc([N+](=O)[O-])cc3c(=O)n2C)CC1	inactive
CCN1CCN(Cc2nc3ccc(C(=O)O)cc3c(=O)n2-c2ccccc2)CC1	inactive
COc1ccccc1-n1c(CN2CCNCC2)nc2ccc([N+](=O)[O-])cc2c1=O	inactive
CCN1CCN(Cc2nc3ccc([N+](=O)[O-])cc3c(=O)n2-c2ccccc2F)CC1	inactive
COc1ccc(-n2c(CN3CCNCC3)nc3ccc([N+](=O)[O-])cc3c2=O)cc1	inactive
COc1cccc(-n2c(CN3CCNCC3)nc3ccc([N+](=O)[O-])cc3c2=O)c1	inactive
